The text below walks through data of PubChem BioAssay AID504545 (Broad Institute, 2011).

Measured potencies and affinities stand elsewhere. Records with an inconclusive call do not appear. Calls of active or inactive are those of the source. No rule for the calls is given here.

In the assay the target is Cyclin-dependent kinase 5 activator 1 (Homo sapiens) + Cyclin-dependent kinase 5 (Homo sapiens) (UniProt Q15078+Q00535). The assay is described as follows: blockade of human CDK5 activity – biochemical, cherry-picked samples, set 2, dose response (AID 504545). The conditions noted are these: CDK5/p35 kinase activity, biochemical plate reader; series mostly up to 30 µM.
Sequence of Cyclin-dependent kinase 5 activator 1 (Homo sapiens) + Cyclin-dependent kinase 5 (Homo sapiens) (Q00535 whole entry, looked up): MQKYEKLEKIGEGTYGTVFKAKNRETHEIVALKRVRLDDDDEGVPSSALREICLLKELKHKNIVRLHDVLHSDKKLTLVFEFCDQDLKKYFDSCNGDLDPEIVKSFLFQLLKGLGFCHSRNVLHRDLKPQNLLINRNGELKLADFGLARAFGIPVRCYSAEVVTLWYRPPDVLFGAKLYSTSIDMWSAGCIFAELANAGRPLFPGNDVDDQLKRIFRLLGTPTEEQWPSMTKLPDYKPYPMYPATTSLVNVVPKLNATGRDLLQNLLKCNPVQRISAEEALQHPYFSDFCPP
Sequence of Cyclin-dependent kinase 5 activator 1 (Homo sapiens) + Cyclin-dependent kinase 5 (Homo sapiens) (Q15078 whole entry, looked up): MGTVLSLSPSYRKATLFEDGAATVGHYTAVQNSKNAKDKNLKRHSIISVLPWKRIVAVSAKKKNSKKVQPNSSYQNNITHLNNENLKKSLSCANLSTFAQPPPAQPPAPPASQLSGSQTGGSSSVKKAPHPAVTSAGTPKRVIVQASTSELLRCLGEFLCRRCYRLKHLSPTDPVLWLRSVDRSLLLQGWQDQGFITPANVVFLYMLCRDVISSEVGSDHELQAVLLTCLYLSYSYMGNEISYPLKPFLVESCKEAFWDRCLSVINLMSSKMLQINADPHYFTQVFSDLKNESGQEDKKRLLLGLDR
Consider `Nc1ncnc2c1ccn2[C@@H]1O[C@H](CO)[C@@H](O)[C@H]1O`, for which the result was inactive.
Under `Nc1ccc(CC2=NCCN2)cc1` stands “inactive”.
Under `NC(=O)c1c(Br)n(C2OC(CO)C(O)C2O)c2ncnc(N)c12` (centres undefined) stands “inactive”.
Under `COc1cc2c(ccc3c4cc(OC)c(OC)cc4c[n+](C)c23)cc1O` stands “inactive”.
